The record followed here is PubChem BioAssay (EPA / NIEHS).

Read-out in assay [1]: Macrophage colony-stimulating factor (MCSF), CSF1 (gene 1435)
As to the kind of experiment: BSK_hDFCGF_MCSF: BioMAP Diversity Plus: hDFCGF Assay for Macrophage colony-stimulating factor (MCSF) Biomarker Activity (AID 2283060). The note with it: primary human foreskin fibroblasts; actives raise or lower the signal. The method, boiled down:
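Human foreskin primary fibroblasts were treated with test chemical for 24 h, and M-CSF was then measured by ELISA. Data were fitted bidirectionally against DMSO as the negative control and activity baseline.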

A short description of assay [2]: BSK_hDFCGF_SRB: Viability Assessment in the BioMAP Diversity Plus: hDFCGF Assay (AID 2283061).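 Further: cells exposed to compound for 24 h before the read.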 The note with it: primary human foreskin fibroblasts. The method, boiled down:
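Human foreskin primary fibroblasts were treated with compound and assessed 24 h after dosing. Total protein was measured by sulforhodamine B staining (0.1% SRB after 10% TCA fixation, 560 nm read) as a cytotoxicity marker, with bidirectional fitting against DMSO baseline.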

Read-out in assay [3]: TIMP metallopeptidase inhibitor 1 (TIMP1), TIMP1 (gene 7076)
Nature of the assay: BSK_hDFCGF_TIMP1: BioMAP Diversity Plus: hDFCGF Assay for TIMP metallopeptidase inhibitor 1 (TIMP1) Biomarker Activity (AID 2283062). The note with it: primary human foreskin fibroblasts; actives raise or lower the signal. The method, boiled down: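 Primary human foreskin fibroblasts in the hDFCGF system were dosed with compound for 24 h, then TIMP-1 was measured by ELISA. Activity was fitted bidirectionally relative to DMSO control; parallel SRB staining assessed cytotoxicity.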

Read-out in assay [4]: Monokine induced gamma interferon (MIG), CXCL9 (gene 4283)
As to the kind of experiment: BSK_hDFCGF_MIG: BioMAP Diversity Plus: hDFCGF Assay for Monokine induced gamma interferon (MIG) Biomarker Activity (AID 2283063). The note with it: primary human foreskin fibroblasts; actives raise or lower the signal. The method, boiled down:
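ELISA read-out of MIG from primary human dermal fibroblasts 24 h post-dosing. Gain or loss of signal fitted bidirectionally, DMSO as baseline.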

Read-out in assay [5]: Vascular cell adhesion molecule 1 (VCAM1), VCAM1 (gene 7412)
Nature of the assay: BSK_hDFCGF_VCAM1: BioMAP Diversity Plus: hDFCGF Assay for Vascular cell adhesion molecule 1 (VCAM1) Biomarker Activity (AID 2283065).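 On AC50: VCAM-1 protein level quantified by ELISA after 24 h chemical exposure.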 To be noted: primary human foreskin fibroblasts; actives raise or lower the signal. The method, boiled down:
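Primary human foreskin fibroblasts (hDFCGF system) were dosed with chemical and VCAM-1 was measured by ELISA 24 h later. Bidirectional curve fitting used DMSO as negative control and activity baseline.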

Read-out in assay [6]: Plasminogen activator inhibitor-1 (PAI1), SERPINE1 (gene 5054)
Nature of the assay: BSK_hDFCGF_PAI1: BioMAP Diversity Plus: hDFCGF Assay for Plasminogen activator inhibitor-1 (PAI1) Biomarker Activity (AID 2283066). To be noted: primary human foreskin fibroblasts; actives raise or lower the signal. The method, boiled down:
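Human foreskin fibroblasts in the hDFCGF system were dosed with compound for 24 h; PAI-1 was quantified by ELISA. Bidirectional curve fitting used DMSO as negative control and baseline.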

Read-out in assay [7]: Intercellular Adhesion Molecule 1 (ICAM1), ICAM1 (gene 3383)
As to the kind of experiment: BSK_KF3CT_ICAM1: BioMAP Diversity Plus: KF3CT Assay for Intercellular Adhesion Molecule 1 (ICAM1) Biomarker Activity (AID 2283067). To be noted: primary human keratinocytes with fibroblasts; actives raise or lower the signal. The method, boiled down:
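Human keratinocyte plus foreskin fibroblast primary co-culture was exposed to chemical for 24 h. ICAM-1 was then quantified by ELISA, and the data were fit bidirectionally against DMSO as the negative control and baseline.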

Read-out in assay [8]: Interferon-gamma inducible Protein 10 (IP10), CXCL10 (gene 3627)
As to the kind of experiment: BSK_KF3CT_IP10: BioMAP Diversity Plus: KF3CT Assay for Interferon-gamma inducible Protein 10 (IP10) Biomarker Activity (AID 2283068). The note with it: primary human keratinocytes with fibroblasts; actives raise or lower the signal. The method, boiled down: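 ELISA read-out of IP-10 after 24 h chemical dosing of human skin primary co-culture (keratinocytes, foreskin fibroblasts). Gain or loss of signal relative to DMSO, bidirectional curve fit.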

A short description of assay [9]: BSK_KF3CT_SRB: Viability Assessment in the BioMAP Diversity Plus: KF3CT Assay (AID 2283069).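 Further: fitted for both signal gain and loss against DMSO baseline.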 To be noted: primary human keratinocytes with fibroblasts. The method, boiled down:
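Keratinocytes co-cultured with foreskin fibroblasts (human primary); chemical added, 24 h; fix 10% TCA, stain 0.1% SRB, A560. Bidirectional fit vs DMSO.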

Read-out in assay [10]: Interleukin-1 alpha (IL1a), IL1A (gene 3552)
Nature of the assay: BSK_KF3CT_IL1a: BioMAP Diversity Plus: KF3CT Assay for Interleukin-1 alpha (IL1a) Biomarker Activity (AID 2283070). The note with it: primary human keratinocytes with fibroblasts; actives raise or lower the signal. The method, boiled down: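 Chemicals were dosed onto co-cultured human keratinocytes and foreskin fibroblasts, IL-1a was quantified by ELISA at 24 h, and activity was fitted in both directions relative to DMSO controls.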

Read-out in assay [11]: TIMP metallopeptidase inhibitor 2 (TIMP2), TIMP2 (gene 7077)
As to the kind of experiment: BSK_KF3CT_TIMP2: BioMAP Diversity Plus: KF3CT Assay for TIMP metallopeptidase inhibitor 2 (TIMP2) Biomarker Activity (AID 2283071). The note with it: primary human keratinocytes with fibroblasts; actives raise or lower the signal. The method, boiled down: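 Human primary keratinocyte/foreskin fibroblast co-culture dosed with chemical and sampled at 24 h. TIMP-2 levels quantified by ELISA; bidirectional fitting against DMSO negative control as baseline.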

Read-out in assay [12]: Matrix Metallopeptidase 9 (MMP9), MMP9 (gene 4318)
Nature of the assay: BSK_KF3CT_MMP9: BioMAP Diversity Plus: KF3CT Assay for Matrix Metallopeptidase 9 (MMP9) Biomarker Activity (AID 2283074).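 On AC50: MMP9 protein level quantified by ELISA in the co-culture.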 The note with it: primary human keratinocytes with fibroblasts; actives raise or lower the signal. The method, boiled down: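 Human keratinocyte/foreskin fibroblast co-culture; compound added; 24 h; MMP-9 by ELISA; bidirectional fit vs DMSO baseline.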

Read-out in assay [13]: urokinase plasminogen activator (uPA), PLAU (gene 5328)
As to the kind of experiment: BSK_KF3CT_uPA: BioMAP Diversity Plus: KF3CT Assay for urokinase plasminogen activator (uPA) Biomarker Activity (AID 2283075). The note with it: primary human keratinocytes with fibroblasts; actives raise or lower the signal. The method, boiled down:
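ELISA readout of uPA, analyzed for signal gain or loss relative to DMSO, from a human primary keratinocyte–foreskin fibroblast co-culture measured 24 h after chemical treatment.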

Read-out in the next assay: CD40, CD40 (gene 958)
As to the kind of experiment: BSK_LPS_CD40: BioMAP Diversity Plus: LPS Assay for CD40 Biomarker Activity (AID 2283076). The note with it: primary human HUVEC with PBMC; actives raise or lower the signal. The method, boiled down: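 Primary human umbilical vein endothelial cells co-cultured with peripheral blood mononuclear cells, LPS-stimulated, were dosed with chemical and read 24 h later. CD40 levels were measured by ELISA and fitted bidirectionally against DMSO as negative control and baseline.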

Read-out in assay [14]: E-selectin (Homo sapiens) (UniProt P16581)
Nature of the assay: BSK_LPS_Eselectin: BioMAP Diversity Plus: LPS Assay for Eselectin Biomarker Activity (AID 2283077). To be noted: primary human HUVEC with PBMC; actives raise or lower the signal. The method, boiled down:
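Human umbilical vein endothelial cells co-cultured with peripheral blood mononuclear cells under LPS stimulation; E-selectin measured by ELISA 24 h after chemical dosing. Activity fitted bidirectionally against DMSO as negative control and baseline.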

Read-out in assay [15]: Interleukin-8 (IL8), CXCL8 (gene 3576)
Nature of the assay: BSK_LPS_IL8: BioMAP Diversity Plus: LPS Assay for Interleukin-8 (IL8) Biomarker Activity (AID 2283078). The note with it: primary human HUVEC with PBMC; actives raise or lower the signal. The method, boiled down:
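Human umbilical vein endothelial cells co-cultured with PBMC were stimulated with LPS; IL-8 levels were measured by ELISA 24 h after chemical dosing. Activity was fitted bidirectionally against DMSO as negative control and baseline.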

The nature of assay [16]: BSK_LPS_SRB: Viability Assessment in the BioMAP Diversity Plus: LPS Assay (AID 2283079).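 Further: total protein by sulforhodamine B absorbance as a cytotoxicity measure; measured one day after compound addition; fitted in both directions against DMSO so loss or gain of signal counts.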 To be noted: primary human HUVEC with PBMC. The method, boiled down: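 Human umbilical vein endothelial cells co-cultured with PBMC (LPS system) were dosed for 24 h. Total protein was stained with 0.1% sulforhodamine B after 10% TCA fixation, read at 560 nm, and fitted bidirectionally against DMSO baseline.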

Read-out in assay [17]: Interleukin-1 alpha (IL1a), IL1A (gene 3552)
As to the kind of experiment: BSK_LPS_IL1a: BioMAP Diversity Plus: LPS Assay for Interleukin-1 alpha (IL1a) Biomarker Activity (AID 2283080). The note with it: primary human HUVEC with PBMC; actives raise or lower the signal. The method, boiled down: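 Human umbilical vein endothelial cells co-cultured with peripheral blood mononuclear cells were LPS-stimulated and exposed to test chemicals for 24 h. IL-1 alpha was quantified by ELISA, with bidirectional curve fitting against DMSO as the negative control and baseline.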

Read-out in assay [18]: Matrix Metallopeptidase 1 (MMP1), MMP1 (gene 4312)
Nature of the assay: BSK_hDFCGF_MMP1: BioMAP Diversity Plus: hDFCGF Assay for Matrix Metallopeptidase 1 (MMP1) Biomarker Activity (AID 2283064). The note with it: primary human foreskin fibroblasts; actives raise or lower the signal. The method, boiled down:
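hDFCGF primary fibroblasts (human foreskin); chemical added; 24 h; MMP1 by ELISA; bidirectional fit vs DMSO.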

The structures appear in SMILES notation. Values joined by “and” are separate entries in the source; they are usually repeats but may differ in a detail not shown here. Identical values can stand only once. Where a structure was tested more than once in an assay, its records may differ in their call. Active and inactive are the calls of the source. How the source made its calls: active means hit-call score of the fitted dose curve at least 0.9, where 1 is the maximum; inactive means score below 0.9.

E-selectin (Homo sapiens), sequence (P16581 whole entry, looked up): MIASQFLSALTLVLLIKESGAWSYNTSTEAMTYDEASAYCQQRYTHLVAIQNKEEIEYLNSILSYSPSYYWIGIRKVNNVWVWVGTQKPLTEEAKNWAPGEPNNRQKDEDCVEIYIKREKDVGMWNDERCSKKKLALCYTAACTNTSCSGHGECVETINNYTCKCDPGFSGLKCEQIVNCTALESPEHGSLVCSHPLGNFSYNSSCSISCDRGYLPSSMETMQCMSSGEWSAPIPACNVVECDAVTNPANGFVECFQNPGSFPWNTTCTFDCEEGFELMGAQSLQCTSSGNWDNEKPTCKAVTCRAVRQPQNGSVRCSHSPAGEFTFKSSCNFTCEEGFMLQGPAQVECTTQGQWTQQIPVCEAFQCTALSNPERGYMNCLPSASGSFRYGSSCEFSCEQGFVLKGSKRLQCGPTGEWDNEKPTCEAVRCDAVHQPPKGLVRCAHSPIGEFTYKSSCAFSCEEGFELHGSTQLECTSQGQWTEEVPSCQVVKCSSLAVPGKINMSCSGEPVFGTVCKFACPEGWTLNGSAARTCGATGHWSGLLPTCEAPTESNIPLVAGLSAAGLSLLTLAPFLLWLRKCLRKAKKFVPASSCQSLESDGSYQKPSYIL

For orientation: AC50 means the midpoint of the concentration-response curve, whichever way the signal moves. On to `CCN(CC)c1ccc(N=Nc2ccccc2)cc1`, for which the outcome in assay [1], in assay [2], in assay [3], in assay [4], in assay [6] and in assay [7] was inactive. The result in assay [8], in assay [9], in [10], in assay [11], in assay [13] and in assay [14] was inactive. For the same molecule, the half-maximal activity concentration (AC50) was 20 µM (active) in assay [5]; 9.24 µM (active) in assay [12]; 28.6 µM (active) with CD40, CD40 (gene 958); 20 µM (active) in [15]; 29.6 µM (active) in [16]; 34.4 µM (active) in assay [17].

As to `CCOC(=O)CC(=O)C(F)(F)C(F)(F)F`, the outcome in assay [1], in assay [2], in assay [3], in assay [4], in assay [18] and in assay [5] was inactive. The outcome in assay [6], in [7], in [8], in assay [9], in assay [10] and in assay [11] was inactive. Also, the outcome in assay [12] is “inactive”; in assay [13] it was “inactive”; with CD40, CD40 (gene 958), “inactive”; in assay [14], “inactive”; in [15] it was “inactive”; in assay [16] it was “inactive”. In assay [17], the outcome was inactive.

For the molecule `O=S(=O)(Cl)C(F)(F)C(F)(F)C(F)(F)C(F)(F)C(F)(F)C(F)(F)C(F)(F)C(F)(F)F`, the result in [1], in [2], in assay [3], in assay [4], in [18] and in assay [5] was inactive. Besides, the outcome in assay [6], in assay [7], in assay [9], in assay [10], in assay [11] and in assay [13] was inactive. Moreover, the outcome with CD40, CD40 (gene 958) is “inactive”; in [14], “inactive”; in assay [16] it was “inactive”; in assay [17] it was “inactive”. Moreover, the AC50 in assay [8] is 34.8 µM (active) and 32.5 µM (active); in assay [12], 30 µM (active) and 51.1 µM (active); in assay [15], 30 µM (active).

On to `C=CC(=O)OCC(F)(F)C(F)(F)C(F)(F)C(F)(F)C(F)(F)C(F)(F)C(F)(F)C(F)F`, for which the concentration at half-maximal activity (AC50) was 28.8 µM (active) and 30 µM (active) in assay [1]; 26.9 µM (active) and 30 µM (active) in assay [4]; 17 µM (active) and 17.5 µM (active) in assay [5]; 24 µM (active) in the assay with CD40, CD40 (gene 958). Besides, the result in [2], in [3], in assay [18], in assay [6], in [7] and in assay [8] was inactive. The outcome in assay [9] was “inactive”; in assay [10], “inactive”; in assay [11] it was “inactive”; in assay [12], “inactive”; in assay [13] it was “inactive”; with CD40, CD40 (gene 958) it was “inactive”. The result in assay [14], in assay [15], in assay [16] and in assay [17] was inactive.

Consider `Cc1ccc(O)c(-n2nc3ccccc3n2)c1`, for which the result in [1], in [2], in [3], in assay [4], in [18] and in assay [5] was inactive. For the same molecule, the outcome in assay [6], in assay [7], in assay [8], in assay [9], in assay [10] and in [11] was inactive. Also, the outcome in [12] was “inactive”; in assay [13], “inactive”; in the assay with CD40, CD40 (gene 958) it was “inactive”; in [14], “inactive”; in assay [15], “inactive”; in assay [16], “inactive”. In addition, the result in assay [17] was inactive.
